G9a block: qHTS Assay for Inhibitors of Histone Lysine Methyltransferase G9a. Histone-lysine N-methyltransferase EHMT2 (Homo sapiens), Q96KQ7. G9a H3K9 monomethylation, AlphaScreen, 2 h. Potency, µM (series often up to 102 µM), inactives show at the top dose activity, negative = inhibition, usual class: inhibitors. hit rate 8.8% among 350,000. AID 504332, 2011; also: % is scaled to controls: 0 for no effect and ±100 for the full control effect; nearly all actives have a fitted effect of over 75% in size
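Methyltransferase reactions run at room temperature for 2 h (20 nM enzyme, 500 nM biotin-H3K9 peptide, 20 uM SAM) after a 15 min compound preincubation; product detected by AlphaScreen beads and anti-H3K9me1 antibody.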
HP1b binding inh: HTS for Inhibitors of HP1-beta Chromodomain Interactions with Methylated Histone Tails; Chromobox protein homolog 1 (Homo sapiens), P83916; AlphaScreen HP1-beta / biotin-H3K9me3 peptide binding; hit rate 0.56% among 390,000; Potency, µM (highest dose often 114 µM), inactives show at the top dose activity change, negative = inhibition, most hits filed as inhibitors; also: nearly all actives have a fitted effect of over 70% in size
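Compound inhibition of the preformed complex between 50 nM HP1-beta and 50 nM biotinylated H3K9me3 peptide was read by AlphaScreen. Buffer was PBS pH 7.4 with 0.01% Tween-20. Incubations ran 30 min at room temperature, with 10 ug/mL donor/acceptor beads.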
GLS inh: qHTS for Inhibitors of Glutaminase (GLS) | Glutaminase kidney isoform, mitochondrial (Homo sapiens), O94925 | GLS enzymatic activity, qHTS titration | Potency, µM (top dose mostly 45.5 µM), for the others: at the top dose activity change, negative = inhibition, hits mostly inhibitors | hit rate 0.21% among 410,000; also: % is scaled to controls: 0 for no effect and ±100 for the full control effect
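Glutamate formation by hKGA was monitored fluorometrically using coupled glutamate oxidase, HRP and Amplex Red. Substrate was added as 1 mM L-glutamine solution; incubation was 30 min at RT after an initial read.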
BAZ2B inh: qHTS Assay for Inhibitors of BAZ2B | Bromodomain adjacent to zinc finger domain protein 2B (Homo sapiens), Q9UIF8 | hit rate 4.4% among 360,000 | AlphaScreen BAZ2B-H3K14Ac peptide displacement | Potency, µM (top dose mostly 114 µM), for the others: top-dose activity change, negative = inhibition, most hits filed as inhibitors; also: % is scaled to controls: 0 for no effect and ±100 for the full control effect; nearly all actives have a fitted effect of over 60% in size
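AlphaScreen displacement of biotin-H3(5-23)K14Ac peptide (50 nM final) from BAZ2B (50 nM final) in PBS pH 7.4, 0.01% Tween-20; complex preformed 30 min RT, then compounds (top 110 uM) 30 min RT, beads 20 min dark.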
JMJD2A Tudor: qHTS Assay for Inhibitors of JMJD2A-Tudor Domain; AlphaScreen JMJD2A-Tudor / H3K4me3 peptide binding; Potency, µM (titrated, usually from 114 µM), without a hit: at the top dose activity change, negative = inhibition, hits mostly inhibitors; hit rate 4.4% among 390,000; AID 504339, 2011; also: % is scaled to controls: 0 for no effect and ±100 for the full control effect; nearly all actives have a fitted effect of over 50% in size
Active calls of the source: *; ? = inconclusive; nt = no result shown; ! = a repeat was not active; [ ] = another dose, or the depositor's remark. This is a sample that favours compounds with a hit; in the whole collection about 10% have one here. Calls follow the shape of the dose curve; as a rule, active = well fitted curve in the direction sought with a large enough effect; inconclusive = small, poorly fitted or top-dose-only effect, or another doubt; inactive = no such curve, though single readings can be large; an effect the other way counts as inactive or inconclusive. Potency is read from the fitted curve at half-maximal effect.

SMILES | G9a block | HP1b binding inh | GLS inh | BAZ2B inh | JMJD2A Tudor
Cc1ccc(/C=N/N2CCN(C3c4ccccc4-c4ccccc43)CC2)o1 | nt | ? | 4.2% | 35.5µM* | 44.7µM*
O=C(CN1C(=O)c2ccccc2S1(=O)=O)Nc1cc(S(=O)(=O)N2CCOCC2)ccc1N1CCOCC1 | nt | 33.6% | nt | nt | -10.6%
CC1=C(C(=O)Nc2ccccc2C)C(c2cccnc2)n2nc(CCCO)nc2N1 (centres undefined) | -1.1%[59 µM] | 43.4% | 6.4% | 6.7% | 9.5%
COc1ccccc1CNS(=O)(=O)c1cc2c3c(c1)CCN3C(=O)CC2 | 0.5% | 7.4% | -2.9% | -2.5% | -10.3%
Cc1ccc2c(c1Br)/C(=N/N1C(=O)c3ccccc3C1=O)C(=O)N2 | 13.5% | 34.8% | 2.4% | -10.2% | -18.9%
OCC1O[C@@H](O[C@@H]2C(CO)OC(O)C(O)C2O)C(O)C(O)C1O (some centres undefined) | -38.6%[12.7 µM] | nt | 8.2% | nt | nt
Cc1ccc(-c2nc3ncccc3o2)cc1NC(=O)COc1ccc(C(C)C)cc1 | 14.1µM* | 32.3% | -19.7% | -6.1% | -17.3%
O=C(O)c1cccc(N/N=C/c2cn(-c3ccccc3)nc2-c2cccs2)c1 | 35.5µM* | -2.4% | ? | ? | ?
O=c1c(O)c(-c2ccc(O)cc2O)oc2cc(O)cc(O)c12 | 39.8µM*! | nt | nt | 50.1µM* | nt
CCN(CC)CCN1C(=O)C(=O)/C(=C(/O)c2ccc(C)cc2)C1c1ccncc1 (centres undefined) | 1.7%[12.7 µM] | nt | nt | 11.9% | nt
O=C(Nc1ccccc1F)Nc1cc(S(=O)(=O)N2CCOCC2)ccc1N1CCCC1 | ? | 11.7% | -1.1% | nt | -18.2%
O=C(O)COc1ccc(CCNS(=O)(=O)c2ccccc2)s1 | ? | nt | -17.1% | nt | nt
Cc1cccc(N=Nc2c(C)c(C#N)c(O)[nH]c2=O)c1 | 50.1µM* | 3.2% | 18.8% | -33.3% | -33.7%
COc1ccc2cc(C(=O)/C=C/c3cc(OC)c(O)c(OC)c3)ccc2c1 | 50.1µM* | ? | -14.1% | ? | ?
O=C(NNc1ccc(Cl)cc1)C1CCC1 | 17.8µM* | 52.7% | ? | -2.5% | -19.1%
O=S(=O)(c1ccc(Br)s1)N1CCN(c2ccc(F)cc2)CC1 | 39.8µM* | -8.2% | 7.6% | 5.6% | -13.6%
CC1CCCC2(C1)NC(=S)N(c1ccccc1)N2 (centres undefined) | ? | 50.8% | 16.4% | -3.6% | 79.4µM*
O=C(NC1CC1)c1[nH]c(C(F)(F)F)nc1-c1ccccc1 | nt | nt | -6.7% | nt | nt
COc1cc(/C=C/C(=O)c2cccc([N+](=O)[O-])c2)cc(OC)c1OC | ? | -10.6% | -12.1% | ? | ?
COc1ccccc1OCCCSc1nc(-c2ccc(C(C)(C)C)cc2)nc2cc(=O)[nH]n12 | -2.0%[59 µM] | 2.24µM* | -12.6% | ? | 50.1µM*
CCN(C(=O)COC(=O)c1ccccc1Nc1ccccc1)c1c(N)n(Cc2ccccc2)c(=O)[nH]c1=O | nt | 49.7% | 7.3% | nt | -4.6%
CCC(CC)C(=O)Nc1cccc(C(=O)NCc2ccco2)c1 | ? | 16.2% | -15.5% | 56.2µM* | ?
O=C1C2C3C=CC(C3)C2C(=O)N1c1ncn[nH]1 (centres undefined) | ? | ? | -2.3% | ? | 50.1µM*
Cc1nc(C(=O)N(C)C)nn1-c1ccc(Cl)cc1Cl | -36.1% | 3.4% | 0.8% | 8.2% | -12.6%
COCC(C)NC(=O)CSc1nc2ccccc2n1CCc1ccccc1 (centres undefined) | 70.8µM* | 28.2% | -1.7% | 35.5% | -2.6%
SMILES | G9a block | HP1b binding inh | GLS inh | BAZ2B inh | JMJD2A Tudor
O=C(NCCc1ccccn1)c1nc(Cn2ccc([N+](=O)[O-])n2)no1 | 26.5% | 8.7% | 7.7% | 6.2% | -10.9%
COc1cccc(CCN2CCC(CNS(=O)(=O)c3cc(-c4cc(C)no4)ccc3OC)CC2)c1 | 18.8%[59 µM] | 0.0% | 0.3% | -24.9% | -25.0%
Cc1ncc(CO)c(/C=N/NC(=S)Nc2ccc(Cl)c(Cl)c2)c1O | nt | ? | -7.9% | 22.4µM* | ?
O=C1/C(=C/c2ccc(O)cc2)SC(=S)N1Cc1cccnc1 | -44.8%[59 µM] | 10.4% | -2.4% | -0.9% | -5.4%
COc1ccc(OC)c(CC(=O)Nc2ccc3c(c2)c(=O)n(C)n3Cc2cccc(C(F)(F)F)c2)c1 | nt | nt | 5.0% | nt | nt
CC(=O)c1sc(-c2ccccc2)cc1NS(=O)(=O)c1ccc(C)cc1 | 4.7% | 16.9% | 17.0% | -16.8% | 11.7%
